We go through 10 molecules from PubChem BioAssay (Tox21).

Each structure is given as a SMILES string. A number with no mark means an inactive call. Records with an inconclusive call do not appear. Calls of active or inactive are those of the source. Unless noted, the call rests on the fitted dose curve; in most records, active means well fitted curve in the direction sought with a large enough effect in the repeat runs; inconclusive means weak or mixed curves; inactive means no such curve, though single readings can be large; an effect the other way counts as inactive or inconclusive.

In assay [1] the target is Luciferin 4-monooxygenase (Photinus pyralis) (UniProt P08659). The assay can be described thus: qHTS assay to identify small molecule inhibitors of firefly luciferase (AID 1224835). Further: nearly all actives have a fitted effect of over 25% in size. Further: potency means the concentration at half of the fitted maximal effect. In short, it runs like this:
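Biochemical qHTS: compounds run as interplate titrations against purified firefly enzyme, with D-luciferin and ATP each at its KM concentration. Light output recorded by CCD imaging.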

Assay [2] in a line: qHTS assay to identify small molecule agonists of the constitutive androstane receptor (CAR) signaling pathway - cell viability counter screen (AID 1224836). Further: nearly all actives have a fitted effect of over 45% in size. Further: potency means the concentration at half of the fitted maximal effect. In short, it runs like this: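 Multiplexed viability check: HepG2-CYP2B6-hCAR cells, 15-point compound dosing, 0.75 uM PK11195 final, 23 h at 37 C, CellTiter-Fluor fluorescence.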
Background: Quantitative high-throughput screening tests each substance at several concentrations.

Assay [3] in a line: qHTS assay to identify small molecule antagonists of the constitutive androstane receptor (CAR) signaling pathway - cell viability counter screen (AID 1224837). Further: on the % scale 0 is the no-effect control and ±100 the full control effect; nearly all actives have a fitted effect of over 45% in size. In short, it runs like this:
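Fluorescence from CellTiter-Fluor served as the viability signal. Human hepatoma HepG2 cells stably bearing hCAR and CYP2B6-2.2kb received compound plus CITCO (50 nM final) for 23 hr.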

The target of assay [4] is Nuclear receptor subfamily 1 group I member 3 (Homo sapiens) (UniProt Q14994). As to the kind of experiment: qHTS assay to identify small molecule antagonists of the constitutive androstane receptor (CAR) signaling pathway (AID 1224838).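 Further: HepG2 cells stably expressing hCAR with CYP2B6 luciferase reporter stimulated by CITCO; nearly all actives have a fitted effect of over 40% in size.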 Further: potency means the concentration at half of the fitted maximal effect. A digest of the protocol:
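Quantitative HTS in double-stable HepG2-CYP2B6-hCAR cells. After 4 h plating, cells get compound (15 concentrations) and CITCO at 50 nM final, incubate 24 h at 37 C, then ONE-Glo luminescence is read.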

For assay [5] the target is unchanged. The assay can be described thus: qHTS assay to identify small molecule agonists of the constitutive androstane receptor (CAR) signaling pathway (AID 1224839). Further: nearly all actives have a fitted effect of over 15% in size. Further: potency means the concentration at half of the fitted maximal effect.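 On activation: HepG2 cells stably carrying human CAR and a CYP2B6 luciferase reporter; on the % scale 0 is the no-effect control and ±100 the full control effect.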 A digest of the protocol: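 Using human hepatoma HepG2 cells engineered with hCAR and a CYP2B6-2.2kb reporter, 15-concentration compound series were incubated 24 h alongside PK11195 at 0.75 uM final, with luminescence quantified afterwards.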

A short description of assay [6]: qHTS assay to identify small molecule antagonists of the estrogen related receptor signaling pathway with the pleiotropic PPARgamma coactivator (PGC) from Tox21 10K library - cell viability counter screen (AID 1224840; active means well fitted cell-killing curve with a large enough effect in the repeat runs, not every such curve was filed as active; further: on the % scale 0 is the no-effect control and ±100 the full control effect; nearly all actives have a fitted effect of over 40% in size). A digest of the protocol: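 Compounds in DMSO, alongside positive and negative controls, were pinned onto PGC/ERR cells (2,000 per well). Exposure lasted 17.5 hours at 37 C, followed by a 30-minute CellTiter-Fluor incubation and fluorescence reading.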

Assay [7] in a line: qHTS assay to identify small molecule antagonists of the estrogen related receptor signaling pathway with the pleiotropic PPARgamma coactivator (PGC) from Tox21 10K library (AID 1224841; call rule not given here; further: on the % scale 0 is the no-effect control and ±100 the full control effect; actives are mostly falling curves and most rising ones were filed inactive; nearly all actives have a fitted effect of over 50% in size). A digest of the protocol:
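Compound exposure ran 18 hours at 37 C in PGC/ERR cells (2,000/well) that had first rested 6 hours in a 37 C/5% CO2 incubator. Luciferase activity was then detected with One-Glo after a 30-minute room-temperature step.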

Assay [8] is described as follows: qHTS assay to identify small molecule agonists of the estrogen related receptor signaling pathway with the pleiotropic PPARgamma coactivator (PGC) from Tox21 10K library (AID 1224842). Further: on the % scale 0 is the no-effect control and ±100 the full control effect; nearly all actives have a fitted effect of over 15% in size. In short, it runs like this:
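PGC/ERR reporter cell line, 2,000 cells per well, incubated 6 h at 37 C before 23 nL compound in DMSO was added. After 18 h at 37 C, One-Glo luminescence read following 30 min at room temperature.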

The target of assay [9] is Thyrotropin receptor (Homo sapiens) (UniProt P16473). The assay can be described thus: qHTS assay to identify small molecule agonists of the thyroid stimulating hormone receptor (TSHR) signaling pathway (AID 1224843; calls by dose curve; further: on the % scale 0 is the no-effect control and ±100 the full control effect; nearly all actives have a fitted effect of over 45% in size). In short, it runs like this: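 TSHR-HEK293 cells in agonist mode, 30 min room-temperature step, then cAMP measured by competitive HTRF (cAMP-d2 with anti-cAMP cryptate) after 1 h at room temperature. Tested at 15 concentrations in triplicate.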
Chain of Thyrotropin receptor (Homo sapiens) (P16473 whole entry, looked up): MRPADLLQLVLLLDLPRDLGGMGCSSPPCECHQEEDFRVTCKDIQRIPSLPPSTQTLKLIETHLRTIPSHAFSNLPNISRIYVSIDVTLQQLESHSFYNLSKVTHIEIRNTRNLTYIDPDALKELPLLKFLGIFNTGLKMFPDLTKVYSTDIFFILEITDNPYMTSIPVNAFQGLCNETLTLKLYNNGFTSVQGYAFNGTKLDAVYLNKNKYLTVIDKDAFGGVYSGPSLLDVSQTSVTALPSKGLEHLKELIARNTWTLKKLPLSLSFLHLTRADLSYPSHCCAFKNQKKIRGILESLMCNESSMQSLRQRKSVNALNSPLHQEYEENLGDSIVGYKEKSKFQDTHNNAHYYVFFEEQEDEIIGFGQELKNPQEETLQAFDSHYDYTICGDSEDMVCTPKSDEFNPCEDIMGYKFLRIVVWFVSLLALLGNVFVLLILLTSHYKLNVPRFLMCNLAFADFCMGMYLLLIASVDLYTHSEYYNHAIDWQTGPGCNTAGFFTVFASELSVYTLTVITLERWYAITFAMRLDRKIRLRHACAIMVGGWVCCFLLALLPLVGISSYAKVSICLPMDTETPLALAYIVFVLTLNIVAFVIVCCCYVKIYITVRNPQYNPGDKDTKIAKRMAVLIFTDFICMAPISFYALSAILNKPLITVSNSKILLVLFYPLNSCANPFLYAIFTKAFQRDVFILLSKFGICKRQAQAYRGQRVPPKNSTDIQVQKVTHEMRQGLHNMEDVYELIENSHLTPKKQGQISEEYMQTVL

A short description of assay [10]: qHTS assay to identify small molecule agonists of the hypoxia (HIF-1) signaling pathway - cell viability counter screen (AID 1224844; calls by dose curve; further: nearly all actives have a fitted effect of over 50% in size; further: potency means the concentration at half of the fitted maximal effect). A digest of the protocol:
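Luminescent ATP content (CellTiter-Glo, 30 min, room temperature) served as the viability measure in HRE-bla ME-180 cells exposed to compounds for 17 hrs in low-serum medium (0.5% dialyzed FBS).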

The nature of assay [11]: qHTS assay to identify small molecule agonists of H2AX (AID 1224845; active means well fitted activation curve with a large enough effect in the signal ratio in the repeat runs, not every such curve was filed as active; the % refers to the signal ratio; further: on the % scale 0 is the no-effect control and ±100 the full control effect). In short, it runs like this: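 Wild-type CHO-K1 cells, plated overnight, exposed 3hr at 37C to 15 concentrations (0.76% DMSO final). Lysed, then HTRF anti-pH2AX (S139) cryptate and anti-H2AX-d2 antibodies, 24 hr room temperature; 665/620 nm emission read.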
The nature of assay [12]: qHTS assay to identify small molecule agonists of the hypoxia (HIF-1) signaling pathway (AID 1224846; active means well fitted activation curve with a large enough effect in the signal ratio in the repeat runs, not every such curve was filed as active; the % refers to the signal ratio; further: on the % scale 0 is the no-effect control and ±100 the full control effect). A digest of the protocol: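 Measured by blue/green FRET after loading CCF4-AM: beta-lactamase expressed from a hypoxia response element in ME-180 cells. Test agents were delivered in DMSO and left 17 hrs; cells had been plated 5 hrs earlier in low-serum (0.5% dialyzed FBS) medium.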

Assay [13] can be described thus: qHTS assay to identify small molecule agonists of H2AX - cell viability counter screen (AID 1224847; calls by dose curve; further: top concentration of the series differs between compounds; on the % scale 0 is the no-effect control and ±100 the full control effect; nearly all actives have a fitted effect of over 30% in size). In short, it runs like this: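 After overnight plating of 1000 CHO-K1 cells per well, a 15-concentration compound series was applied for 3 hr at 37C. Luminescence from CellTiter-Glo, read following 30 min at room temperature, reflected cell viability.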
A short description of assay [14]: qHTS assay to identify small molecule antagonists of the estrogen related receptor (ERR) signaling pathway from Tox21 library (AID 1224848). Further: nearly all actives have a fitted effect of over 50% in size. Further: potency means the concentration at half of the fitted maximal effect. In short, it runs like this: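 ERR reporter cell line (from NTP) seeded 2,000 cells/well, rested 6 h at 37 C/5% CO2, then pin-dosed with compounds in DMSO. After 18 h at 37 C, ONE-Glo added; luminescence read after 30 min at room temperature.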

Assay [15] is described as follows: qHTS assay to identify small molecule agonists of the estrogen related receptor (ERR) signaling pathway from Tox21 library (AID 1224849; calls by dose curve; further: on the % scale 0 is the no-effect control and ±100 the full control effect; nearly all actives have a fitted effect of over 15% in size). The note with it: ERR reporter cell line, ONE-Glo luciferase, 18 h; at 92.4 µM (top of the series) unless noted. In short, it runs like this:
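We plated ERR reporter cells, waited 6 h, added compounds in DMSO by pin tool and incubated them 18 h at 37 C. ONE-Glo was then added and luminescence read after 30 min.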

The nature of assay [16]: qHTS RealTime-Glo MT Cell Viability Assay in HepG2 cells - 24 hour (AID 1224867). Further: on the % scale 0 is the no-effect control and ±100 the full control effect; nearly all actives have a fitted effect of over 50% in size. A digest of the protocol:
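Cell number in HepG2 cultures estimated from NanoLuc luminescence generated by metabolic reduction of a prosubstrate by living cells. The homogeneous, nonlytic format allowed repeated reads at 0, 8, 16, 24, 32 and 40 h of compound exposure.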

Assay [17] in a line: qHTS RealTime-Glo MT Cell Viability Assay in HEK293 cells - 32 hour (AID 1224868). Further: nearly all actives have a fitted effect of over 50% in size. Further: potency means the concentration at half of the fitted maximal effect. In short, it runs like this: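 Homogeneous bioluminescent viability format in HEK293 cells (600 cells/well). Following 5 h at 37 C/5% CO2, 23 nL compound was pintooled; the signal was measured repeatedly during 40 h incubation.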
The nature of assay [18]: A CellTox Green Cytotoxicity Assay to monitor cytotoxicity in HEK293 cells - 0 hour (AID 1224869). In short, it runs like this: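 Each value comes from one timepoint of a single continuous run in which HEK293 cells with CellTox Green were exposed to compound for up to 40 h at 37 C, dye fluorescence rising with cell death.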
Assay [19] is described as follows: qHTS assay to identify small molecule antagonists of the estrogen related receptor (ERR) signaling pathway from Tox21 library - cell viability counter screen (AID 1224834). Further: potency means the concentration at half of the fitted maximal effect; nearly all actives have a fitted effect of over 30% in size. A digest of the protocol:
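Viability readout (CellTiter-Fluor fluorescence, 30 min at 37 C) multiplexed with the ERR assay; cells treated 17.5 h at 37 C with compounds delivered in DMSO.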

Chain of Luciferin 4-monooxygenase (Photinus pyralis) (P08659 whole entry, looked up): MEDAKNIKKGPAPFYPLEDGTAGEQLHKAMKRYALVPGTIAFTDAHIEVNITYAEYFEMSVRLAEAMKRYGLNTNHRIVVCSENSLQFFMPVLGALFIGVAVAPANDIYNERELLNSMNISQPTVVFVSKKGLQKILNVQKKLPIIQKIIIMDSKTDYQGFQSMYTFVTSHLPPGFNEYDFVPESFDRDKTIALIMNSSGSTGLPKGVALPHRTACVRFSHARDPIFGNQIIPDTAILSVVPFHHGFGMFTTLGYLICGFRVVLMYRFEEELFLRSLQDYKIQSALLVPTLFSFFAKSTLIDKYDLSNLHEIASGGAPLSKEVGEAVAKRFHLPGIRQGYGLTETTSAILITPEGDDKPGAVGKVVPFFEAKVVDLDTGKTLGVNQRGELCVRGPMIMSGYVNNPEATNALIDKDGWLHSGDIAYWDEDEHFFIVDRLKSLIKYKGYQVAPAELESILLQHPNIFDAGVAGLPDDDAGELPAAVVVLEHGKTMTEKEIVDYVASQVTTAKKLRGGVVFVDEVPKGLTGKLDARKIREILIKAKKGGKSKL
Chain of Nuclear receptor subfamily 1 group I member 3 (Homo sapiens) (Q14994 whole entry, looked up): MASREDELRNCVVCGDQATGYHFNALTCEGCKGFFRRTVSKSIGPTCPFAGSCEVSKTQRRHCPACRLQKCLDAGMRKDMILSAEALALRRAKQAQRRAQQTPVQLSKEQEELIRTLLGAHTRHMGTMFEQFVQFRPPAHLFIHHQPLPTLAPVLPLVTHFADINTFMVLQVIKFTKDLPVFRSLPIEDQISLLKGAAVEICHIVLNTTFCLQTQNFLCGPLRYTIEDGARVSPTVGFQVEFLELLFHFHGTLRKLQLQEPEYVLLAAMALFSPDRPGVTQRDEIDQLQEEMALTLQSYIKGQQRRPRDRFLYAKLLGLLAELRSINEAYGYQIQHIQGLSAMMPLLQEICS

For the molecule `CC(=O)CC(c1ccc([N+](=O)[O-])cc1)c1c(O)c2ccccc2oc1=O` (stereo not drawn), the Potency result in assay [1], in assay [2], in assay [3], in assay [4], in assay [5] and in [6] was “inactive” in each case. Besides, the Potency entry in assay [7], in assay [8], in [9], in assay [10], in assay [11] and in [13] was “inactive” each time. For the same molecule, the Potency entry in assay [14], in assay [16], in assay [17] and in assay [18] was “inactive” throughout. Besides, the outcome in assay [12] was inactive. Besides, the activity change, positive = activation in assay [15] was -11.1% [at 42.5 µM].
Regarding `CC(=O)OCC(=O)[C@H]1CC[C@H]2[C@@H]3CCC4=CC(=O)CC[C@]4(C)[C@H]3CC[C@]12C`, the Potency entry in assay [1], in assay [2], in [3], in assay [4], in assay [5] and in assay [6] was “inactive” throughout. Further, the Potency result in [7], in [9], in assay [10], in assay [11], in [13] and in assay [16] was “inactive” each time. For the same molecule, the Potency entry in assay [18] was “inactive”. Besides, the Potency in assay [14] is 21.1 µM (active). Besides, in [15], the activity change, positive = activation was -35.1% [at 42.5 µM].
As for `COCCOC`, the Potency was 1.04 µM (active) in assay [19]; 1.64 µM (active) in assay [2]; 9.24 µM (active) in assay [4]; 4.67 µM (active) in [10]; 1.46 µM (active) in assay [14]; 0.74 µM (active) in assay [17]. Besides, the Potency entry in [5], in assay [9], in assay [13], in assay [16] and in assay [18] was “inactive” each time. In addition, the activity change, positive = activation in assay [15] was -69.9%.
Take `NC(=O)N(O)[C@@H]1COc2cc(OCc3ccccc3)ccc21`: the Potency was 1.12 µM (active) in [1] and 0.193 µM (active) in assay [5]. Further, the Potency entry in assay [2], in assay [3], in assay [4], in assay [9], in assay [10] and in assay [11] was “inactive” in each case. Besides, the Potency entry in assay [16] and in assay [18] was “inactive” in each case. Also, the molecule was called inactive in [12].
Regarding `Cc1ccc(S(=O)(=O)NC2CCCCC2)cc1`, the Potency entry in [1], in assay [2], in assay [3], in assay [4], in [5] and in [6] was “inactive” throughout. The Potency entry in assay [7], in assay [8], in [9], in assay [10], in assay [11] and in assay [16] was “inactive” each time. In addition, in [18], the Potency entry was “inactive”. Moreover, the molecule was classed as inactive in assay [12]. Besides, in assay [14], the Potency was 27.1 µM (active). In addition, the activity change, positive = activation in assay [15] was -34.7%.
Take `O=C(OCCOCCO)c1ccccc1Nc1cccc(C(F)(F)F)c1`: the Potency entry in assay [1], in [2], in assay [3], in [4], in [5] and in assay [9] was “inactive” each time. Further, the Potency result in [10], in assay [11] and in assay [16] was “inactive” throughout. Besides, the molecule was called inactive in assay [12].
As to `CC(C)(C)C(=O)O`, the Potency result in assay [1], in assay [2], in assay [3], in [4], in assay [5] and in assay [6] was “inactive” each time. Besides, the Potency result in [7], in [8], in [9], in assay [10], in [11] and in assay [13] was “inactive” each time. The Potency result in assay [14], in assay [16], in assay [17] and in [18] was “inactive” in each case. The call in assay [12] was inactive. The activity change, positive = activation in assay [15] is 3.7%.
In the case of `CCCCCCCCCCCC[N+](C)(C)CCCS(=O)(=O)[O-]`, the Potency entry in assay [1], in assay [2], in [3], in [4], in assay [5] and in assay [6] was “inactive” throughout. Besides, the Potency entry in assay [9], in assay [10], in assay [11], in [13], in assay [16] and in [17] was “inactive” each time. Besides, the Potency entry in assay [18] is “inactive”. Also, the outcome in [12] was inactive.
For the molecule `CCc1c2c(nc3ccc(OC(=O)N4CCC(N5CCCCC5)CC4)cc13)-c1cc3c(c(=O)n1C2)COC(=O)[C@]3(O)CC`, the Potency result in assay [1], in assay [2], in [3], in assay [5], in assay [6] and in [9] was “inactive” each time. Also, the Potency entry in [13], in [16] and in assay [18] was “inactive” each time. In addition, the call in assay [12] was inactive. For the same molecule, the Potency in assay [17] was 2.68 µM (active).
`CCCCCCCCCCOS(=O)(=O)O`: the Potency result in assay [2], in [3], in assay [4], in [5], in [6] and in assay [9] was “inactive” each time. Further, the Potency result in assay [10], in assay [11], in assay [13], in [16], in assay [17] and in assay [18] was “inactive” in each case. In addition, the molecule was called inactive in assay [12].
